FBW7 act – activators of human E3 ligase FBW7; Q969H0; AlphaScreen FBW7–phospho-cyclin E peptide binding, activator screen; normalized activity (activation), % at 26.1 µM; 650,000 tested, 0.13% active; in the data active = normalized activity above about 1.9%;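 note: purified mutant Fbw7 with reduced substrate affinity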
GPR151 activ – activators of human GPR151 | PathHunter beta-arrestin GPR151 cells, luminescence | activation, % at 11.2 µM | 650,000 tested, 1% active; in the data active = activation above about 4.9%;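 note: 0% = median of compound wells and 100% = cells with positive control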
MITF primary – blocks human microphthalmia-associated transcription factor | O75030 | AlphaScreen MITF homodimerization, bead proximity signal | inhibition, % at 2.6 µM | 650,000 tested, 0.91% active | AID 1259374; in the data active = inhibition above about 50%;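 note: 0% = vehicle wells with protein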
Target sequence (O75030 whole entry, looked up): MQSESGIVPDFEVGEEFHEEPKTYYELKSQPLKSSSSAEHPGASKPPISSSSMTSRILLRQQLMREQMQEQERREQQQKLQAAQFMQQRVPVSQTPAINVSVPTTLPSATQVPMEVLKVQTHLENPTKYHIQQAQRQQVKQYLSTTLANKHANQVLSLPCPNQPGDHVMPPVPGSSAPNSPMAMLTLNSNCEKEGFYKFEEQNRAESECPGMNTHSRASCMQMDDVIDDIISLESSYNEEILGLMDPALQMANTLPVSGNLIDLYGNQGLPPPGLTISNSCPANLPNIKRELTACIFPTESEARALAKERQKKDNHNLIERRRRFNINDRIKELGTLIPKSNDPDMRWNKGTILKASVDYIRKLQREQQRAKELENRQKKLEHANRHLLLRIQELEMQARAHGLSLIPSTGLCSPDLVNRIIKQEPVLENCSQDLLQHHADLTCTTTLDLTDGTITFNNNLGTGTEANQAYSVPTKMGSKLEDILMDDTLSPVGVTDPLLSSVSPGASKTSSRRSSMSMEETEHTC
TEAD-YAP block – TEAD-YAP interaction inhibition. 640,000 tested, 1.4% active. inhibition, % at 9.12 µM. AID 1259422. HEK-TIYL cells, TEAD-Gal4/YAP UAS-luciferase luminescence; in the data active = inhibition above about 32%;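 note: 0% = median of test compound wells and 100% = reference inhibitor wells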
Numbers without * were called inactive. Hits are enriched below; roughly 3.5% of the tested compounds scored in any of these assays.

SMILES	FBW7 act	GPR151 activ	MITF primary	TEAD-YAP block
COc1ccc2ccc(OC)c(/C=C3/C(=O)Nc4ccccc43)c2c1	0	0	-3	53*
O=C(/C=C\c1ccc([N+](=O)[O-])cc1)Nc1nnc(-c2ccccc2)o1	0	0	0	-6
COc1ccc(CNS(=O)(=O)c2ccc(OC)c3ccccc23)cc1	0	4	-5	34*
COc1ccc(/C(C)=N/NC(=S)NCCc2ccccc2)c(O)c1	0	-1	87*	2
COc1ccc(Nc2nc(NCc3ccco3)c3ccccc3n2)cc1	0	2	7	50*
CCOC(=O)c1[nH]c(C)c(C(=O)Nc2cc(C)ccc2C)c1C	0	0	2	40*
CCC(Sc1nc2ccccc2s1)C(=O)Nc1sc2c(c1C#N)CCCC2 (stereo unspecified)	0	1	7	16
NC(=O)c1[nH]ncc1Nc1nccc(-c2ccccc2)n1	0	-1	6	-14
O=C(Nc1ccccc1)C1CCCN1C(=O)Nc1ccccc1F (stereo unspecified)	0	1	0	6
Nc1nonc1N=NN(Cc1ccc(Cl)cc1Cl)c1nonc1N	0	2	73*	10
O=C(CSc1nc2cc(Cl)ccc2s1)Nc1ccc(Cl)cc1	0	1	0	1
CCOc1ccccc1NC(=O)C1=C(C)NC(=O)NC1c1ccc(OC)cc1OC (stereo unspecified)	0	-1	5	5
N/C(=N\OC(=O)c1ccc([N+](=O)[O-])cc1Cl)c1ccc([N+](=O)[O-])cc1	0	3	3	-11
COc1cc(NC(=O)CSc2nnc(-c3cccnc3)n2N)cc(OC)c1	0	1	-9	-3
Cc1ccc(CCC(=O)Nc2ncc(Cc3ccccc3)s2)o1	0	0	-1	56*
CCc1ccccc1-n1c(SCC(N)=O)nnc1-c1ccccc1	0	0	2	5
CCC(C)(C)NS(=O)(=O)c1ccc(Cl)cc1F	0	-1	-16	-4
NS(=O)(=O)c1ccc(NC(=O)c2cc(-c3ccccc3)nc3ccccc23)cc1	1.9*	-1	19	2
c1ccc(CN2CCC(Nc3cc(Nc4cnccn4)ncn3)CC2)cc1	0	0	-2	-1
CCOC(=O)C(=O)NC(Cc1ccccc1)c1ccccc1 (stereo unspecified)	0	1	13	2
CC(C)c1nnc(NC(=O)CCCOc2ccc(C(C)(C)C)cc2)s1	0	0	5	-3
O=[N+]([O-])c1cccc(C(Nc2ccccn2)c2ccc3cccnc3c2O)c1 (stereo unspecified)	0	-1	14	79*
CC(=O)Nc1nc(-c2ccc(Cl)cc2Cl)cs1	0	1	-4	50*
COc1ccc(S(=O)(=O)N2CCCCC2)cc1NC(=O)c1cc(C)nc2ccccc12	0	2	7	6
COc1cccc(CN(CCN(C)C)C(=O)c2cnc3ccc(-c4cn[nH]c4)cn23)c1	0	1	1	45*
SMILES	FBW7 act	GPR151 activ	MITF primary	TEAD-YAP block
Cc1cc(NC(=O)CSc2nc3ccccc3c3nc(CCN4CCCCC4)nn23)n[nH]1	1	-1	15	58*
Nc1ccc(OCc2ccc(COc3ccc(N)cc3)cc2)cc1	17*	1	-116	21
NC(=O)c1ccc(NC(=O)CN2CCc3ccccc3C2)cc1	0	0	3	-6
O=C(Nc1ccc2c(c1)CN(C(=O)c1ccco1)CC2)c1ccc(F)c(F)c1	0	1	-1	-13
Cc1cc(C(=O)N/N=C/c2cc([N+](=O)[O-])ccc2O)c2ccccc2n1	0	0	102*	17
CCOc1ccc2c(c1)O/C(=C\c1ccc(C(=O)OC)cc1)C2=O	0	1	-2	-12
O=c1[nH]c2ccccc2nc1/C=C(\O)C(F)F	0	0	14	4
CC(=O)NCC1CCC2(CCN(Cc3ccc4c(c3)CCCN4C)CC2)O1 (stereo unspecified)	0	1	7	55*
Cc1ccc(NC(=S)c2c(-c3ccc(F)cc3)c3c4n(c(COc5ccccc5)nn24)CCCC3)cc1	0	3	-3	11
Cc1cccc(-n2nc3c(c2NC(=O)COc2ccc(Cl)cc2Cl)CS(=O)(=O)C3)c1C	0	-1	-12	2
Cc1cc(C(=O)CCl)c(C)n1-c1ccccc1F	0	0	8	7
CSc1ccccc1Nc1ncnc2c1cnn2-c1cccc(C)c1	0	0	-11	60*
Cc1ccc(NC(=O)/C(C#N)=C\c2ccccc2O)cc1	0	-1	9	30
O=C1CC(c2ccc3c(c2)OCCCCO3)Oc2ccccc21 (stereo unspecified)	0	0	0	59*
COC(=O)[C@@H]1CCCN1Cc1ccc2c(c1)CN(Cc1ccccc1)CCO2	0	-1	-7	-3
COc1cc(/C=C2/NC(=O)NC2=O)c(Br)cc1O	0	0	-2	10
COc1cc(OC)c(/C=C2/C(=O)Nc3ccccc32)c(OC)c1	0	2	0	53*
CC1Cc2ccccc2N1C(=O)c1ccc2c(c1)OCO2 (stereo unspecified)	0	0	2	7
CCOc1cccc2c1NC(c1ccc(C(=O)O)cc1)C1CC=CC21 (stereo unspecified)	-2	0	59*	-8
Nc1ccc2nc(-c3cccc(O)c3)[nH]c2c1	0	-3	-3	42*
COc1ccc(-c2csc3ncnc(NCCCO)c23)cc1	0	1	8	28
CCCOC(=O)CSC1=C(C#N)C(c2ccccc2)CC(=O)N1 (stereo unspecified)	0	1	7	57*
COn1c2c(c3c4no[n+]([O-])c4c(Br)cc31)CCCC2	0	-1	11	6
COc1ccc(-c2nc(Nc3ccc(NC(C)=O)cc3)c3ncn(-c4ccsc4)c3n2)cc1	0	0	7	43*
N#Cc1c(NCCN)nc(-c2ccco2)c2c1CCCC2	0	0	-10	34*
SMILES	FBW7 act	GPR151 activ	MITF primary	TEAD-YAP block
CCC(=O)NC(c1ccc(OC)c(OC)c1)c1cc([N+](=O)[O-])c2cccnc2c1O (stereo unspecified)	-1	0	68*	2
Cc1cc(C)cc(CC(CC(=O)O)C(=O)O)c1 (stereo unspecified)	0	0	-17	6
O=S(=O)(Cc1ccc(Cl)cc1)Nc1ccc2c(c1)OCCO2	0	0	3	41*
O=C(/C=C/c1ccc(Cl)cc1Cl)Nc1ccccc1F	0	-1	4	47*
O=[N+]([O-])c1ccccc1OCCOCCn1cncn1	0	0	3	-3
O=C(Nc1ccc(F)c(F)c1)c1ccc(F)c(S(=O)(=O)N2CCCc3ccccc32)c1	0	1	-14	43*
Cc1cnc(Nc2nc3ccccc3n2C)nc1NCc1ccccc1	1	0	10	42*
CC1CCC(C(=O)NC(Cc2c[nH]c3ccccc23)C(=O)Nc2cccnc2)CC1 (stereo unspecified)	0	0	9	58*
CN1CCN(C23CCCCC2=Cc2cc([N+](=O)[O-])ccc2O3)CC1 (stereo unspecified)	0	1	5	-13
CC1(C)CC(=O)C2=C(C1)OC1=C(C(=O)CC(C)(C)C1)C2c1cccs1	0	2	-5	1
Cc1cccc(NC(=O)c2cnc(N3CCN(c4ccccn4)CC3)c3ccccc23)n1	0	0	5	40*
CCCCC1(CC(=O)Nc2ccc(F)cc2)C(=O)N(c2ccccc2)N(c2ccccc2)C1=O	1.9*	-1	-10	3

Screening results from PubChem.
